Assay results taken from PubChem BioAssay (EPA / NIEHS).
Active and inactive are the calls of the source. Rule for the calls: active = hit-call score of the fitted dose curve at least 0.9, where 1 is the maximum; inactive = score below 0.9.

Experiments:
[1] = read-out: Interleukin-1 alpha (IL1a), IL1A (gene 3552); assay: BSK_KF3CT_IL1a: BioMAP Diversity Plus: KF3CT Assay for Interleukin-1 alpha (IL1a) Biomarker Activity (AID 2283070); details: primary human keratinocytes with fibroblasts; actives raise or lower the signal
Procedure, shortened: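 IL-1a was detected by ELISA 24 h after chemical treatment of a co-culture of human skin keratinocytes and foreskin fibroblasts. Gain or loss of signal was fitted against the DMSO baseline.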

[2] = read-out: TIMP metallopeptidase inhibitor 2 (TIMP2), TIMP2 (gene 7077); assay: BSK_KF3CT_TIMP2: BioMAP Diversity Plus: KF3CT Assay for TIMP metallopeptidase inhibitor 2 (TIMP2) Biomarker Activity (AID 2283071); details: primary human keratinocytes with fibroblasts; actives raise or lower the signal
Procedure, shortened: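 Chemicals were dosed onto human skin primary co-cultures of keratinocytes and foreskin fibroblasts, and TIMP-2 was measured by ELISA after 24 hours. Activity in either direction was fitted relative to DMSO.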

[3] = read-out: Transforming growth factor beta 1 (TGFb1), TGFB1 (gene 7040); assay: BSK_KF3CT_TGFb1: BioMAP Diversity Plus: KF3CT Assay for Transforming growth factor beta 1 (TGFb1) Biomarker Activity (AID 2283072); details: primary human keratinocytes with fibroblasts; actives raise or lower the signal
Procedure, shortened: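 KF3CT co-culture (keratinocytes + fibroblasts), 24 h exposure → TGF-b1 ELISA → bidirectional fit, DMSO = baseline. Parallel SRB total-protein staining (0.1% SRB, 10% TCA fixation, 560 nm) for cytotoxicity.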

[4] = read-out: C-C motif chemokine 2 (Homo sapiens) (UniProt P13500); assay: BSK_KF3CT_MCP1: BioMAP Diversity Plus: KF3CT Assay for Monocyte Chemoattractant Protein 1 (MCP1/CCL2) Biomarker Activity (AID 2283073); details: primary human keratinocytes with fibroblasts; actives raise or lower the signal
Procedure, shortened: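 Human keratinocyte–foreskin fibroblast co-culture; MCP-1 measured by ELISA 24 h after dosing. Bidirectional fit vs DMSO; cytotoxicity tracked by SRB total protein in parallel cultures.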

[5] = read-out: Matrix Metallopeptidase 9 (MMP9), MMP9 (gene 4318); assay: BSK_KF3CT_MMP9: BioMAP Diversity Plus: KF3CT Assay for Matrix Metallopeptidase 9 (MMP9) Biomarker Activity (AID 2283074); details: primary human keratinocytes with fibroblasts; actives raise or lower the signal;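 for AC50: MMP9 protein level quantified by ELISA in the co-culture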
Procedure, shortened: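 MMP-9 quantified by ELISA after 24 h chemical treatment of primary human skin keratinocyte/fibroblast co-cultures; gain or loss fitted against DMSO, with parallel SRB staining (0.1% SRB, 560 nm) for overt cytotoxicity.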

[6] = read-out: urokinase plasminogen activator (uPA), PLAU (gene 5328); assay: BSK_KF3CT_uPA: BioMAP Diversity Plus: KF3CT Assay for urokinase plasminogen activator (uPA) Biomarker Activity (AID 2283075); details: primary human keratinocytes with fibroblasts; actives raise or lower the signal
Procedure, shortened: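 ELISA read-out of uPA 24 h after dosing human skin keratinocytes co-cultured with foreskin fibroblasts. Signal change fitted both ways relative to DMSO; sulforhodamine B on parallel cultures marks overt cytotoxicity.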

[7] = read-out: E-selectin (Homo sapiens) (UniProt P16581); assay: BSK_LPS_Eselectin: BioMAP Diversity Plus: LPS Assay for Eselectin Biomarker Activity (AID 2283077); details: primary human HUVEC with PBMC; actives raise or lower the signal
Procedure, shortened: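 Human umbilical vein endothelial cells co-cultured with PBMC under LPS stimulation; cell-surface E-selectin measured by ELISA 24 h after dosing. Change in either direction versus DMSO, with SRB total-protein staining in parallel cultures for cytotoxicity.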

[8] = read-out: Interleukin-8 (IL8), CXCL8 (gene 3576); assay: BSK_LPS_IL8: BioMAP Diversity Plus: LPS Assay for Interleukin-8 (IL8) Biomarker Activity (AID 2283078); details: primary human HUVEC with PBMC; actives raise or lower the signal
Procedure, shortened: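 Human umbilical vein endothelial cells co-cultured with PBMC, LPS-stimulated, exposed to compound for 24 h. IL-8 quantified by ELISA; fitted in both directions against DMSO, with SRB total-protein staining of parallel cultures for cytotoxicity.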

[9] = BSK_LPS_SRB: Viability Assessment in the BioMAP Diversity Plus: LPS Assay (AID 2283079); details: primary human HUVEC with PBMC;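 note: total protein by sulforhodamine B absorbance as a cytotoxicity measure; measured one day after compound addition; fitted in both directions against DMSO so loss or gain of signal counts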
Procedure, shortened: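 Co-culture of human umbilical vein endothelial cells and PBMC, read 24 h after dosing. Total protein by 0.1% SRB staining after 10% TCA fixation, absorbance at 560 nm; bidirectional fit against DMSO.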

[10] = read-out: Interleukin-1 alpha (IL1a), IL1A (gene 3552); assay: BSK_LPS_IL1a: BioMAP Diversity Plus: LPS Assay for Interleukin-1 alpha (IL1a) Biomarker Activity (AID 2283080); details: primary human HUVEC with PBMC; actives raise or lower the signal
Procedure, shortened: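 Human umbilical vein endothelial cells co-cultured with PBMC and stimulated with LPS; IL-1a measured by ELISA 24 h after dosing. Bidirectional fitting against DMSO; cytotoxicity checked by SRB staining in parallel cultures.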

[11] = read-out: Monocyte Chemoattractant Protein-1 (MCP1), CCL2 (gene 6347); assay: BSK_LPS_MCP1: BioMAP Diversity Plus: LPS Assay for Monocyte Chemoattractant Protein-1 (MCP1) Biomarker Activity (AID 2283081); details: primary human HUVEC with PBMC; actives raise or lower the signal;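 for AC50: secreted MCP-1 protein quantified by ELISA in culture supernatant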
Procedure, shortened: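 Human umbilical vein endothelial cells co-cultured with PBMC, LPS-stimulated; secreted MCP-1 measured by ELISA 24 h after compound addition. Bidirectional curve fitting against DMSO baseline; SRB total-protein staining in parallel cultures for cytotoxicity.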

[12] = BSK_LPS_PGE2: BioMAP Diversity Plus: LPS Assay for Prostaglandin E2 (PGE2) Biomarker Activity (AID 2283082); details: primary human HUVEC with PBMC; actives raise or lower the signal;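 for AC50: secreted prostaglandin E2 measured by ELISA in LPS-stimulated co-culture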
Procedure, shortened: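 Compounds were added to the LPS co-culture of endothelium and PBMC, and PGE2 was measured by ELISA after 24 h. Responses in either direction were fitted with DMSO as baseline.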

[13] = read-out: Macrophage colony-stimulating factor (MCSF), CSF1 (gene 1435); assay: BSK_LPS_MCSF: BioMAP Diversity Plus: LPS Assay for Macrophage colony-stimulating factor (MCSF) Biomarker Activity (AID 2283083); details: primary human HUVEC with PBMC; actives raise or lower the signal
Procedure, shortened: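 HUVEC–PBMC co-culture, M-CSF measured by ELISA 24 h after chemical dosing. Fitted in both directions relative to DMSO as negative control; overt cytotoxicity assessed by SRB total-protein staining in parallel cultures.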

[14] = read-out: Tissue Factor, F3 (gene 2152); assay: BSK_LPS_TissueFactor: BioMAP Diversity Plus: LPS Assay for Tissue Factor Biomarker Activity (AID 2283084); details: primary human HUVEC with PBMC; actives raise or lower the signal
Procedure, shortened: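 Human umbilical vein endothelial cells co-cultured with PBMC were dosed with compound. Cell-surface CD142 was measured by ELISA 24 h later. Activity was fitted bidirectionally against DMSO, with SRB total-protein staining in parallel cultures for cytotoxicity.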

[15] = read-out: Tumor necrosis factor (Homo sapiens) (UniProt P01375); assay: BSK_LPS_TNFa: BioMAP Diversity Plus: LPS Assay for Tumour Necrosis Factor alpha (TNFa) Biomarker Activity (AID 2283085); details: primary human HUVEC with PBMC; actives raise or lower the signal;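 for AC50: TNFa protein level quantified by ELISA in the co-culture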
Procedure, shortened: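 Cells (umbilical vein endothelium plus peripheral blood mononuclear cells) were dosed with chemical, incubated 24 h, then TNFa was quantified by ELISA; values derive from bidirectional fitting with DMSO as baseline.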

[16] = read-out: Vascular cell adhesion molecule 1 (VCAM1), VCAM1 (gene 7412); assay: BSK_LPS_VCAM1: BioMAP Diversity Plus: LPS Assay for Vascular cell adhesion molecule 1 (VCAM1) Biomarker Activity (AID 2283086); details: primary human HUVEC with PBMC; actives raise or lower the signal
Procedure, shortened: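 Cells are dosed in an LPS-stimulated endothelial/mononuclear co-culture and, after 24 h, VCAM-1 is quantified by ELISA. Activity in either direction is fitted relative to the DMSO negative control.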

CD38, CD38 (gene 952) = assay: BSK_SAg_CD38: BioMAP Diversity Plus: SAg Assay for CD38 Biomarker Activity (AID 2283087); details: primary human HUVEC with PBMC; actives raise or lower the signal
Procedure, shortened: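 CD38 quantified by ELISA (fluorescence) in a superantigen-activated endothelial cell–PBMC co-culture at 24 h post-dose. Activity fitted in both directions relative to DMSO; parallel SRB and Alamar Blue cytotoxicity read-outs.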

CD40, CD40 (gene 958) [17] = assay: BSK_SAg_CD40: BioMAP Diversity Plus: SAg Assay for CD40 Biomarker Activity (AID 2283088); details: primary human HUVEC with PBMC; actives raise or lower the signal
Procedure, shortened: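 HUVEC plus PBMC co-culture, superantigen-activated, with CD40 read by ELISA 24 h after dosing. Curves fitted in both directions against DMSO. Overt cytotoxicity checked by parallel SRB total-protein staining.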

CD69, CD69 (gene 969) = assay: BSK_SAg_CD69: BioMAP Diversity Plus: SAg Assay for CD69 Biomarker Activity (AID 2283089); details: primary human HUVEC with PBMC; actives raise or lower the signal;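 for AC50: cell surface CD69 protein quantified by ELISA with fluorescence detection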
Procedure, shortened: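 ELISA, fluorescence read-out: CD69 on human umbilical vein endothelial cell + PBMC co-culture, 24 h post-dosing. Gain or loss of signal fitted bidirectionally against DMSO baseline.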

CD40, CD40 (gene 958) [18] = assay: BSK_LPS_CD40: BioMAP Diversity Plus: LPS Assay for CD40 Biomarker Activity (AID 2283076); details: primary human HUVEC with PBMC; actives raise or lower the signal
Procedure, shortened: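 HUVEC plus PBMC co-culture stimulated with LPS; CD40 quantified by ELISA 24 h after compound dosing. Fitting was bidirectional relative to DMSO. SRB staining of parallel cultures flagged overt cytotoxicity.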

Measured: AC50

E-selectin (Homo sapiens), sequence (P16581 whole entry, looked up): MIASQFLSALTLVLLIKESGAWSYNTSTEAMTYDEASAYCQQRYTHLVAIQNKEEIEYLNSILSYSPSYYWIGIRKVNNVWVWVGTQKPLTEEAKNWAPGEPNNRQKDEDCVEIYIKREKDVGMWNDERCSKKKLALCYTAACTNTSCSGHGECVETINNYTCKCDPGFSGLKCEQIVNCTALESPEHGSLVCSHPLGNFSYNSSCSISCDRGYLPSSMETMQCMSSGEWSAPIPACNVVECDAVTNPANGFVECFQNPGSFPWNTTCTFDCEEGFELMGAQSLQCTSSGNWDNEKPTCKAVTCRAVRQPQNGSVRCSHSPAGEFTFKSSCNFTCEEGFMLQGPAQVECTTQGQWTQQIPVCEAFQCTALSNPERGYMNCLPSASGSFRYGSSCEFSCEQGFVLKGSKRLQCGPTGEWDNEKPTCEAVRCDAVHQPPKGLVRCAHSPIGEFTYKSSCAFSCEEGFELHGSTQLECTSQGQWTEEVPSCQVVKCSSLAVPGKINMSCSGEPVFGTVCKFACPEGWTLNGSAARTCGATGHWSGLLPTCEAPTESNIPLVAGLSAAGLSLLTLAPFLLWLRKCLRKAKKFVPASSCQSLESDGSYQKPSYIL
Tumor necrosis factor (Homo sapiens), sequence (P01375 whole entry, looked up): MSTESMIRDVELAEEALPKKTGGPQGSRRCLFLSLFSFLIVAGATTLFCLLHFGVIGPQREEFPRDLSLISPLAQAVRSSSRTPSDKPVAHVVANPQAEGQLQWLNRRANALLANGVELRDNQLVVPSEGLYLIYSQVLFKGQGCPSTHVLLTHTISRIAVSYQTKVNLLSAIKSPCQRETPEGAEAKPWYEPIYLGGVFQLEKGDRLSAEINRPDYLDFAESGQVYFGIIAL

C=CC(=O)OCC(CC)(COC(=O)C=C)COC(=O)C=C
inactive: [8] | [12] | [15]
active: [1] 2.16 µM | [2] 5.38 µM | [3] 2.37 µM | [4] 2.35 µM | [5] 2.34 µM | [6] 3.11 µM | [7] 2.93 µM | [9] 2.43 µM | [10] 1.46 µM | [11] 3.29 µM | [13] 1.91 µM | [14] 2.29 µM | [16] 2.79 µM | CD38, CD38 (gene 952) 1.78 µM | CD40, CD40 (gene 958) [17] 2.12 µM | CD69, CD69 (gene 969) 2.3 µM

CCOC(=O)c1ccccc1C(=O)OCC
not listed: CD38, CD38 (gene 952)
inactive: all other assays above

CCN(CC)c1ccccc1
not listed: CD40, CD40 (gene 958) [18]
inactive: all other assays above

CCOP(=S)(OCC)SCS(=O)(=O)CC
inactive: all assays above

N#Cc1c(-c2ccc(Cl)cc2)[nH]c(C(F)(F)F)c1Br
active: [3] 0.186 µM | [4] 0.0621 µM | [5] 3.97 µM | CD40, CD40 (gene 958) [18] 4.05 µM | [8] 4.18 µM | [9] 3.97 µM | [10] 1.36 µM | [12] 0.949 µM | [15] 0.016 µM | [16] 3.97 µM | CD38, CD38 (gene 952) 0.343 µM | CD40, CD40 (gene 958) [17] 0.34 µM | CD69, CD69 (gene 969) 0.472 µM
inactive: [1] | [2] | [6] | [7] | [11] | [13] | [14]

Nc1ccc([N+](=O)[O-])cc1Cl
inactive: all assays above

CSC(C)(C)C=NO
not listed: CD38, CD38 (gene 952)
inactive: all other assays above

c1ccc2c(c1)sc1ccccc12
active: [12] 0.596 µM
inactive: all other assays above

CC(C)(C)c1ccccc1OP(=O)(Oc1ccccc1)Oc1ccccc1
active: [1] 20 µM | [2] 20 µM | [5] 8.49 µM | CD40, CD40 (gene 958) [18] 25.3 µM | [7] 20 µM | [8] 20 µM | [9] 20 µM | [10] 27.3 µM | [11] 20 µM | [13] 20 µM | [16] 20 µM | CD38, CD38 (gene 952) 30.7 µM | CD40, CD40 (gene 958) [17] 28.3 µM | CD69, CD69 (gene 969) 27.5 µM
inactive: [3] | [4] | [6] | [12] | [14] | [15]

CCOP(=S)(S)OCC
active: [10] 36.6 µM
not listed: CD40, CD40 (gene 958) [18]
inactive: all other assays above

CC(Cl)(Cl)C(=O)O
not listed: CD38, CD38 (gene 952)
inactive: all other assays above

O=C(O)C1C(C(=O)O)C2(Cl)C(Cl)=C(Cl)C1(Cl)C2(Cl)Cl (centres undefined)
inactive: all assays above
